Data as given in paper PMC5700166.
Positions count from the first letter of the chain named.

Columns and labels:
Assay in all cases: protein-binding microarray (PBM); PBM: ~300 nM protein, 6 mM HEPES pH 7.8, 80 mM KCl, 0.5 mM EDTA, 0.5 mM EGTA, 6% glycerol, 35 ng/ul poly-dIdC, 1% milk, 1 h, room temperature; Ap Aiptasia and Nv Nematostella (sea anemones) / Co Capsaspora / Aq Amphimedon (sponge) / Dm Drosophila / Hu human; RHD is the Rel homology domain; high values mean tight binding
Conditions in all cases: dsDNA, one strand shown
[1] = target: T1, GST-Ap-NF-kB RHD (Exaiptasia pallida (Aiptasia), UniProt A0A913YAJ5 2-422)
T1 sequence: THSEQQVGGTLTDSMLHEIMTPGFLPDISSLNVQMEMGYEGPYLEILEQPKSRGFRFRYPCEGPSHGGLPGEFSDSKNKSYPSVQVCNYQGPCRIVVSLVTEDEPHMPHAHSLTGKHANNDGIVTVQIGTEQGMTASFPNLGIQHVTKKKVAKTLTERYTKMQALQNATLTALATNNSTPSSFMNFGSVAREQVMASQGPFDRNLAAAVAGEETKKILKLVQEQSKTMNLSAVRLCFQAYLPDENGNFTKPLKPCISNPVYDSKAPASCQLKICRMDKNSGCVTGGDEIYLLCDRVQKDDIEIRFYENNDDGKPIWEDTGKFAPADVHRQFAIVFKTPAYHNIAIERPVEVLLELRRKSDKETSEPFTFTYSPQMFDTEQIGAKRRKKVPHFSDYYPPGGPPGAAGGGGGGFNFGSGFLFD

[2] = target: T2, GST-Nv-NF-kB (Cys allele) (Nematostella vectensis, UniProt E5G601 2-411)
T2 sequence: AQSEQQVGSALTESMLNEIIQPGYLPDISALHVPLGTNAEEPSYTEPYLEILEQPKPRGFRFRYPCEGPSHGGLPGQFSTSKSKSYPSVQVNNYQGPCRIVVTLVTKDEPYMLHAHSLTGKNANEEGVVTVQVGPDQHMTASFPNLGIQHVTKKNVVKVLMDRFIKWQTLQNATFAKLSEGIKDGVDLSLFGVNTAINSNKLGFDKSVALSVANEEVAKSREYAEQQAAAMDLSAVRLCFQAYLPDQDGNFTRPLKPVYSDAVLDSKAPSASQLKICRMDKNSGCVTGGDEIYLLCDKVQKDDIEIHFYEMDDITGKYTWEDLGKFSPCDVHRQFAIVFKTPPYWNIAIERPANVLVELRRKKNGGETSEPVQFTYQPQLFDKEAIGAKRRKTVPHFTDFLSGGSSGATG

[3] = target: T3, GST-Nv-NF-kB (Ser allele) (Nematostella vectensis, UniProt A7UNT2 2-411)
T3 sequence: T2 sequence with Q21R, C66S, S207N, E215Q, V217A, E225K, A268E, D399E

[4] = target: T4, GST-Co-NF-kB (Capsaspora owczarzaki, UniProt F1ARL5 200-546)
T4 sequence: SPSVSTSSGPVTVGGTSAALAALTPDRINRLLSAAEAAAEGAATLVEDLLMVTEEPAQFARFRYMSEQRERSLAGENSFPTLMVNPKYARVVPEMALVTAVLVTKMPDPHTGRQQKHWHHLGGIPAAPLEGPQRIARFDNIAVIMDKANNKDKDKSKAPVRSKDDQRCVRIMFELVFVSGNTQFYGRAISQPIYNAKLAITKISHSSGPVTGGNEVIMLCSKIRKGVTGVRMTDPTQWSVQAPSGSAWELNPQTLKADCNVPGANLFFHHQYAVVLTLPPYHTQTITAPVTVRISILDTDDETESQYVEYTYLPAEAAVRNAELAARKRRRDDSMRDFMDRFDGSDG

[5] = target: T5, GST-Dm-Relish (Drosophila melanogaster, UniProt Q94527 99-473)
T5 sequence: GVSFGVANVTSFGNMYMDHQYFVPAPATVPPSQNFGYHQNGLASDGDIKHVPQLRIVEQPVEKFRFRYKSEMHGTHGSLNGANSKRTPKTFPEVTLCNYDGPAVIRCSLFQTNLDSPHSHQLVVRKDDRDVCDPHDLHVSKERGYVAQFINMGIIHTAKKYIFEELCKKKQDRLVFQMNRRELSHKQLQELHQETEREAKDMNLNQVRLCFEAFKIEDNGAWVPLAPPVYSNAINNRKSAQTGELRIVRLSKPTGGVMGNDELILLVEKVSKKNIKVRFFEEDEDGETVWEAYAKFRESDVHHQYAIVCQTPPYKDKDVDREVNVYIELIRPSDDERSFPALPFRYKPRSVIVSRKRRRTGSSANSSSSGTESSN

[6] = target: T6, GST-Aq-NF-kB (Amphimedon queenslandica, UniProt A9Y5G7 2-389)
T6 sequence: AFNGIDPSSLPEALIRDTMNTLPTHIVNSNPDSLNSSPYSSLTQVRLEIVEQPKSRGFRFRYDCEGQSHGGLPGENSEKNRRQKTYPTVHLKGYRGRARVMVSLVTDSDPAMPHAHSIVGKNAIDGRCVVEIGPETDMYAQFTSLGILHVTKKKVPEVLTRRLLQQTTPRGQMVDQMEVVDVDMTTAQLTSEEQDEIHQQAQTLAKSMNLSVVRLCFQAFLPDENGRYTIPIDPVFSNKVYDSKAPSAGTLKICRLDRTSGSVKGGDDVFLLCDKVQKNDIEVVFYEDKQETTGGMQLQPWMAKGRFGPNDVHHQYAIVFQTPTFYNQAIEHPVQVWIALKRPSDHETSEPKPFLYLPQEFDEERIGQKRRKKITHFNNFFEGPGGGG

[7] = target: GST-Hu-p50 (Homo sapiens, UniProt P19838 7-356)
GST-Hu-p50, sequence (P19838 7-356): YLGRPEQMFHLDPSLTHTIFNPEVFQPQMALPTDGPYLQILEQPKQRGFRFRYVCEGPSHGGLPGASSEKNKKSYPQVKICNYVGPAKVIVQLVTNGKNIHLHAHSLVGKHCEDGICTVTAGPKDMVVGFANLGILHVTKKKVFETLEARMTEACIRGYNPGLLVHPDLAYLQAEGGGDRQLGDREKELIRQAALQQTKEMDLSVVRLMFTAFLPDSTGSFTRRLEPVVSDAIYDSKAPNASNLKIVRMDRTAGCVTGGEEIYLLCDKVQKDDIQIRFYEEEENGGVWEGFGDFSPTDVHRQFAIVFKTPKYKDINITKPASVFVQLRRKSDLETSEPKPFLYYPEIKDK

| Sequence | binding signal [1] [z-score] | binding signal [2] [z-score] | binding signal [3] [z-score] | binding signal [4] [z-score] | binding signal [5] [z-score] | binding signal [6] [z-score] | binding signal [7] [z-score] |
| --- | --- | --- | --- | --- | --- | --- | --- |
| CCGATTAACATCAGGGAATCCCATGATGTTAATCGGGTCTTGATTCGCTTGACGCTGCTG | 5.36 | 4.92 | 4.14 | 2.97 | 10.4 | 6.45 | 4.13 |
| CCGATTAACATCACTTTTTCCCCTGATGTTAATCGGGTCTTGATTCGCTTGACGCTGCTG | 6.12 | 7.44 | 9.65 | 10.6 | 3.45 | 4.94 | 5.64 |
| CCGATTAACATCAGGGAATTTAATGATGTTAATCGGGTCTTGATTCGCTTGACGCTGCTG | 3.7 | 6.07 | 6.59 | 4.07 | 4.24 | 5.09 | 4.45 |
| CCGATTAACATCACCTTTCCCCCTGATGTTAATCGGGTCTTGATTCGCTTGACGCTGCTG | 6.53 | 6.31 | 7.29 | 9.42 | 2.89 | 4.77 | 5.65 |
| CCGATTAACATCACCAAATCCCCTGATGTTAATCGGGTCTTGATTCGCTTGACGCTGCTG | 6.97 | 6.55 | 9.44 | 3.02 | 4.48 | 4.54 | 6.6 |
| CCGATTAACATCAGGGGAACCCCTGATGTTAATCGGGTCTTGATTCGCTTGACGCTGCTG | 12.5 | 11.6 | 11.2 | 6.69 | 10.5 | 10.7 | 7.08 |
| CCGATTAACATCAAACAGCCCCCTGATGTTAATCGGGTCTTGATTCGCTTGACGCTGCTG | 3.65 | 4.11 | 2.49 | 1.91 | 2.9 | 5.29 | 3.92 |
| CCGATTAACATCAAAGCTTTCCCTGATGTTAATCGGGTCTTGATTCGCTTGACGCTGCTG | 2.54 | 4.28 | 4.2 | 3.59 | 1.47 | 4.07 | 3.46 |
| CCGATTAACATCACTCATCCCCGTGATGTTAATCGGGTCTTGATTCGCTTGACGCTGCTG | 1.85 | 3.17 | 3.8 | 2.78 | 2.33 | 2.51 | 2.23 |
| CCGATTAACATCAAACATTCCCATGATGTTAATCGGGTCTTGATTCGCTTGACGCTGCTG | 1.96 | 3.21 | 2.5 | 2.38 | 1.59 | 3.52 | 2.11 |
| CCGATTAACATCAAGATATTCCCTGATGTTAATCGGGTCTTGATTCGCTTGACGCTGCTG | 4.46 | 4.57 | 5.05 | 3.05 | 2.34 | 4.02 | 2.44 |
| CCGATTAACATCAGAATTCCCCATGATGTTAATCGGGTCTTGATTCGCTTGACGCTGCTG | 8.83 | 10.3 | 9.9 | 7.04 | 6.72 | 6.99 | 6.62 |
